From the supplement of paper PMC12632987
The full ranking holds about 1,800 sequences; the median of “median log2 fold change of GCK-ALFA target abundance (FLAG IP / Myc IP barcode read proportion)” is about 0.14, and the lowest 2% start at about -0.84. The full list was thinned out, with the lowest values kept by preference.

T1: TRAF2, Q12933
T1 chain: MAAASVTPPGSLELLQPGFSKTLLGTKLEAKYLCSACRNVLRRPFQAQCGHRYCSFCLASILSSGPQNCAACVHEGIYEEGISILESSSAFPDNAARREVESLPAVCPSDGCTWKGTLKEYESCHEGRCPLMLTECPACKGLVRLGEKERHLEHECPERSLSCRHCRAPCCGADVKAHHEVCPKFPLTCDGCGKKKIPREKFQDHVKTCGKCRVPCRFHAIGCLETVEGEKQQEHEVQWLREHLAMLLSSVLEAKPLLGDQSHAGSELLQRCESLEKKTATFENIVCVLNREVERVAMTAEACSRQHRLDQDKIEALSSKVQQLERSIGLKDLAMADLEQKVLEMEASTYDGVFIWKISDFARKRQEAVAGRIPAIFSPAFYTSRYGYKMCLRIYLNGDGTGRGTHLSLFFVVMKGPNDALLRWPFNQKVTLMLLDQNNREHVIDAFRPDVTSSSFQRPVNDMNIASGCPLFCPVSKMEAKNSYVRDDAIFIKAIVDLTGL

B1: traf2_out_17_162_1551 (protein)
chain: SALEEELERLEEELRRLEEELERLKKELENLEKKSKEELTDLLVEASEARRRARELAERLRELEPLIGEERAGELRERAEEIAEELQRIANKIYKELEKK
B2: traf2_out_20_38_2037 (protein)
chain: SEEEEEEKKLQEVIDVANEALDKYEKKIAEWKAEGKTVEEIAEAAKEEVRRLLEEVGLEEEAEILVEDIDRALSSPDAERLIARILARAVALVKQKELNK
B3: traf2_out_11_169_882 (protein)
chain: EEKEKNRKFNDFALELNDKAKKELLAFAEELAKKLGLDVAEVKAIFEANKNSSLSALAAALIEYFRSKGHEDAAAAVLAKYEELQEKINKEGTKKLKELE
B4: traf2_out_17_178_1712 (protein)
chain: SKEEARKEISAATDEMIDLAEAAATRLLEIARKEGSLSPEELAELERARRLGSARTTLALMERAIPKSKSAEEVQAILDEFRKRYAELSKKIAEALEKYE
B5: traf2_out_20_38_2005 (protein)
chain: SEEEEEERRLKIIIEAANEELDRWEKEIEELKAEGKTVEEIAERAKEEVRRLLTAAGLEEEAEELIAEIDLVLDSPDALDAIARILARAKALVVQKELNK
B6: traf2_out_20_3_2071 (protein)
chain: KELEEEAERELERALELLKRAAELADEETAKRLEELIKRLKASRELSVDDRLVVVSEVRREVLELAEEAKAAGKEELAKELEEAAEALNRAAQLLYDILQ
B7: traf2_out_13_95_1038 (protein)
chain: SKELAEKIMEIADEMEERSLALLEAAKEELADDPEAVAVLTEAKRLAETKGISEALHLLREASAANPEHAARFDALIEELEAIRREAGRKVAKLIKEEEE
B8: traf2_out_15_48_1367 (protein)
chain: DAAAYRAAMNAAADRIIATKDEVKKEVKELAKVASPEVKKKLNEVAKLIEAGAGSQEIIAALKEAAKVASPELKAKLEELAERLRAARREASAIAAAMAK
B9: traf2_out_13_95_1077 (protein)
chain: SKETNEKIMEIADEMLDKVNEVLEELAEKVKDDPEMKAKVEEALHLATHRGINEAIHLLKKLAEENEEYKELLEEAIKKLEEIKEKAGKEVAKLLKEEEE
B10: traf2_out_13_95_1157 (protein)
chain: SAELAKKIMEIADEMLDRSLAVLDALLAKAKAAGKLEAEVAEARHLAETRSINEAIAKLRELAKAHPEFKAELDAAIAELEALRREAGRKVAELIKEEEE
B11: traf2_out_17_162_1532 (protein)
chain: SELEERLRELEEELRELEKRLEELEKELENLENMSKEELSDLLVEASEARRRALELAEELRELRSEIGEERAEELIRRAEEIAERLQRIANKIYEELEKK
B12: traf2_out_17_162_1548 (protein)
chain: GELEERLKELEEELEELERRAEELESLLPELPKLSKEELTDLLVEASEARRRARRLAEEIEKLKEEIGEERAEELRERAEEIAERLQRIANAIYKELEKK
B13: traf2_out_17_162_1490 (protein)
chain: EELEERLRELERRLEELERRLKELEEKLKNIDKLSKEELTDLLVEASEAKREARRLAEELRELRERTGREELEELIRRAEEIAERLQRIANIIYKELEKK
B14: traf2_out_18_3_1898 (protein)
chain: SEEKLKEISEKIDEIIDEVTAKAREVLDWLEKNKPEVKERIAALRADLEAGAGPFGILRELARLAKEAGEEEKAKEIEEFLKEKSKELQELVDEYLELRA
B15: traf2_out_13_95_1133 (protein)
chain: SAETAKKIMEIADKMLDEVEKILEELLKIFEKKGIGVEEIKEALYLARHQSINEAIAKLEELSKKYPEFKEELDKAIEEIKALREKAGKEVAEILKKEKE
B16: traf2_out_1_27_1000 (protein)
chain: STEEERELLRRANREIGRASPEEQVEIIKRTLREALERGIDSPEHIAVVLILMLGDEETRERAIEAAREVLREAGISEEAIERMERRVRSGWERLDRLLA
B17: traf2_out_11_169_815 (protein)
chain: EEAEKNRKINDFALELNDEAKKKLLEHAKKLAKEAGLDVEEVEKIFEENKNKSLSAVAAALIKYFRSKGKEEEAEAVLKKYEELKEEINKKVTEKIKELE
B18: traf2_out_13_95_1055 (protein)
chain: SAETAAKINEIADEALERALALLRAAQEEVADDPAASAVLAEALRLAETRGISEAIHLLREAQAADPAHAERFAALIEELEAIRREAGRRVAEVLKEEKE
B19: traf2_out_18_64_1955 (protein)
chain: SELDEEIDRLVDEMDERRRLRLALARALQARAAADPAWQPLLDYFHAHVNDIGAAGARRMLALLAAGAPPAELRAVMEEDLGEGRELQRRLAELLEKREK
B20: traf2_out_18_117_1787 (protein)
chain: MEREEIIERLKEIAEETGRAASELGKLVLEKWEELTPEEKSEAFDVLADLSEVRREAQLLIIEIEEKNLPIEEAKKRLEELEKRAEEALKRAEEKIKRIK
B21: traf2_out_17_178_1705 (protein)
chain: SKEEARKKISEATDKMIDLAQEAAERLLEIAEREGSLSPEELAELRRARRLGSARTTLALMRRAIPRSRSAEEVRRLVEEFEKEYRELSKIIAEELKKYE
B22: traf2_out_13_95_1155 (protein)
chain: SKELAEKIMEIADRMLDEALAVLDELLAAAKAAGKLEEEVARARHLAEHHSINEAIALLRELAKAHPEFKEELDAAIARLEALRREAGREVAELIKKEKE
B23: traf2_out_13_95_1102 (protein)
chain: SRELAEEIMKIADEMIDKANEILEELLKIAKEKGVAEEEVKEALYLAEHRSIREAIHKLKELAKEYPELKEEFEEAIEKLEKLIEEAGKKVAELIKEEKE
B24: traf2_out_6_166_2459 (protein)
chain: ESETLKEIREIIKELSKYSTEIIVKAFDEVAKKVDEESARILRQLKSAVEQAEKLGLDVETALTATVLGLITLGVPEETLLKLLKEVLKEAKKIAEEKEK
B25: traf2_out_13_95_1054 (protein)
chain: SAETAEKINEIADEALEEALALLEEARAEVADDPEASAVLDEALRLAETKGISEAIHLLEEARAADPAHAERFAALIERLRAIRREAGRKVAEVLKEAEE
B26: traf2_out_14_166_1277 (protein)
chain: MTPEEIERIRKIVDELEPLTDAAVARARAILDKVRDKLSPEDLARVEALLALAARNIGSSAINALREIAKIYKKAGLDEAAAAMQALADELEEKLKKLNK
B27: traf2_out_6_156_2405 (protein)
chain: MLEEIEEETLKEIEELIKELAAASEEKKIAYISKIAGTFYRGLQRARAAGASVEELEAFGKRVLEKTKELLDEEGLPQDVKDLILSSLNAVFDVALAEAR

Target: T1, TRAF2, Q12933
Experiment: median log2 fold change of GCK-ALFA target abundance (FLAG IP / Myc IP barcode read proportion) (log2 ratio); each designed protein is fused to an ALFA-tag nanobody in HEK293 cells to bring the named protein to FLAG-tagged glucokinase (GCK); Myc marks an untargeted standard; higher = target protein stabilised (more abundant)
Conditions: target protein: 3xFLAG-MCP-GCK-ALFA reporter; HEK293 landing pad (RPLP)
Procedure, shortened: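 HEK293 landing-pad cells received a recombined binder library fused to the ALFA nanobody and were induced with 2 μg mL^−1 doxycycline, then transfected with a plasmid encoding a FLAG-tagged target and a Myc-tagged standard. Lysates were collected after 48 h for anti-FLAG and anti-Myc immunoprecipitation, and the circular RNA barcodes were reverse transcribed, amplified and sequenced. Target abundance for each binder is the median log2 ratio of FLAG to Myc barcode read proportions. Barcodes had to reach a proportion of at least 10^−7 in both replicates, each binder needed at least 3 barcodes per replicate, a pseudocount of 10^−6 was applied, and the two replicates were pooled.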

Binder | median log2 fold change
B1 | 0.0543
B2 | -1.45
B3 | 0.444
B4 | 0.217
B5 | -1.09
B6 | 0.112
B7 | -0.177
B8 | -0.184
B9 | -0.0213
B10 | -0.558
B11 | 0.0409
B12 | 0.22
B13 | -1.17
B14 | -0.192
B15 | -0.0113
B16 | 0.155
B17 | 0.235
B18 | 0.257
B19 | 0.163
B20 | 0.101
B21 | -0.521
B22 | -0.372
B23 | -0.486
B24 | 0.077
B25 | 0.213
B26 | 0.354
B27 | 0.151
